Experimental data as given in PubChem BioAssay AID898 (University of Pittsburgh Molecular Library Screening Center, 2007).
The campaign covered roughly 140,000 compounds. About 220 (0.16%) were called active. This excerpt belongs to a sample that is enriched for actives. Values without a mark were called inactive. Cut-off read from the data, not from the text of the source: active = inhibition above about 50%; inactive = the rest.

The compounds below were run on YopH tyrosine phosphatase [Yersinia enterocolitica] (assay: YopH tyrosine phosphatase inhibitors, primary screen, biochemical, fluorescence Ex485/Em525 (AID 898)). Settings: stronger effect = higher value, concentration not given here.

Structure (SMILES)	inhibition
C/C(=N\NC(=O)c1ccc(CSc2nc(C)cc(C)n2)cc1)C1CCCCC1	-27.2%
COc1cccc2c1CCC(NC(C)=O)C2=O (configuration not stated)	-4.91%
Nc1nnc(SCC(=O)OCc2ccc(Cl)c(Cl)c2)s1	-17.1%
COc1ccc(OCC(=O)Nc2cc(C)c(Cl)cc2OC)c([N+](=O)[O-])c1	-16.9%
O=C(/C(=C/c1cccc(Cl)c1)c1nc2ccccc2[nH]1)c1ccccc1	-25%
CCOc1ccc(Br)cc1S(=O)(=O)Nc1cccc(S(=O)(=O)N(CC)CC)c1	-29.5%
NC1=NC(=O)S/C1=C\c1ccc(O)cc1	-36.5%
CC(=O)Nc1cccc(/C(C)=N/NC(=O)c2c(-c3ccccc3Cl)noc2C)c1	-32.1%
C/C(=N\NC(=O)CCn1nc(C)cc1C)C(C)(C)C	-8.98%
O=C(c1cccs1)n1nc(NCc2ccccc2)nc1NCc1ccccc1	-28.9%
COC(=O)C1=NNC2(c3ccc(C)cc3)C(=O)N(c3cccc(C)c3C)C(=O)C12 (configuration not stated)	-28.4%
Cc1ccc(S(=O)(=O)N2CCOCC2)cc1C(=O)NC(=S)N(Cc1ccccc1)C(C)C	-13.5%
O=C(O)CCS(=O)(=O)c1ccc(-c2ccccc2)cc1	-26.8%
CC(=O)NC1C(OCc2ccccc2)OC(COC(C)=O)C(OC(C)=O)C1OC(C)=O (configuration not stated)	-23.9%
O=[N+]([O-])c1ccc(N/N=C2/CCCCC2c2ccccn2)c([N+](=O)[O-])c1 (configuration not stated)	-15.4%
COc1ccccc1-c1nnc(NC(=O)c2ccc3ncsc3c2)o1	-9.55%
O=C(/C=C/NCc1ccc(F)cc1)c1ccccc1	-30.4%
CCNC(=S)N1CCC(c2nc3cc(C)c(C)cc3[nH]2)CC1	-17.7%
Cc1ccc2c(c1)C1CN(C)CCC1N2C(=O)c1ccccc1NS(=O)(=O)c1ccc(F)cc1C (configuration not stated)	-30.2%
CCOC(=O)c1c(C)[nH]c2c1-c1ccccc1C(=O)C2=O	78.7% (active)
CC(=O)c1c(O)cc2n(c1=O)-c1ccc(Cl)cc1C2(C)C	-21.9%
Cc1ccc(-c2cc(C(=O)N/N=C/C=C/c3ccccc3)n[nH]2)o1	-23%
Cc1c(NC(=S)Nc2ccccc2)c(=O)n(-c2ccccc2)n1C	-29.6%
CCC(C)(C(=O)Nc1ccccc1C)N(C(=O)CNC(C)=O)c1ccc(C)cc1 (configuration not stated)	-34.2%

Structure (SMILES)	inhibition
CCN(CC)S(=O)(=O)c1ccc(C)c(NC(=O)COc2ccc(Br)cc2Cl)c1	-2.1%
O=C(COc1nc2ccccc2nc1N1CCOCC1)NCC(F)(F)F	-21.6%
COC(C(=O)Nc1ccc(C(C)=O)cc1)c1ccccc1 (configuration not stated)	-28.2%
Cc1ccccc1C(OCCN(C)C)C1CCCCC1 (configuration not stated)	-18.4%
CC1=C(C)CC(C(=O)NNC(=O)c2csc3c2CCC(C(C)(C)C)C3)C(C(=O)O)C1 (configuration not stated)	-33.4%
CSc1c(SCc2ccccc2)cnn(Cc2ccccc2)c1=O	-31.9%
O=C(CN1CCN(c2ccccn2)CC1)N1CCc2ccccc21	-10%
CCn1c(C(C)NC(=O)c2ccc(C)cc2)n[nH]c1=S (configuration not stated)	-41.3%
Cc1ccc2[nH]cc(CCCN3C(=O)c4ccccc4C3=O)c2c1	-23.7%
COC(=O)/C=C\C(=O)Nc1cccc([N+](=O)[O-])c1	-15.7%
Cc1nonc1C(=O)N/N=C/c1ccc(O)cc1	-21.7%
CC(NC(=O)C(=O)NN=C1CCC(C(C)(C)C)CC1)c1ccccc1 (configuration not stated)	-22%
CCCCOc1ccc(NC(=O)[C@@H]2CCCN2C(=O)C2CCN(S(=O)(=O)c3ccc(C)cc3)CC2)cc1	-8.82%
Cc1ccc2c(CC(=O)NCc3cccs3)coc2c1	-29.9%
COc1ccc(C/C(C)=N/NC(=O)c2cc(C)oc2C)cc1	-13.9%
Cc1cccc(N2C(=O)SC(SC(=Nc3ccccc3)Nc3ccccc3)C2=O)c1 (configuration not stated)	-18.8%
Cc1ccc(CCCOC(=O)C[N+]2(C)CCCC2)cc1	-21.4%
C=CCOc1ccc(/C=N/NC(=O)C(C)Sc2ccccn2)cc1OCC (configuration not stated)	-28.1%
Cc1ccc(N(Cc2cc3ccccc3[nH]c2=O)C(=O)c2cccs2)cc1	-10.8%
CCNC(=S)N(CCc1c(C)[nH]c2ccc(C)cc12)Cc1ccco1	-11.6%
CCCC(NC(=O)c1ccco1)c1nc2ccccc2[nH]1 (configuration not stated)	-24.8%
CCOC(=O)c1cccnc1NC(=O)c1ccncc1	-10.3%
COc1ccc(-c2cc(C(F)(F)F)nc(SCC(=O)Nc3ccc4c(c3)OCO4)n2)cc1OC	-21.2%
Cc1ccccc1/[N+]([O-])=C/c1ccncc1	77.8% (active)

Structure (SMILES)	inhibition
O=C(COC(=O)Cc1ccc(Br)cc1)Nc1c(F)c(F)c(F)c(F)c1F	-9.87%
CCN(CC)CCn1c(/N=C/c2cc(Br)ccc2O)nc2ccccc21	-20.7%
Cc1ccc(NC(=O)CN(C)Cc2ccc(F)cc2)c([N+](=O)[O-])c1	-24.9%
COc1ccc2c(c1)CC[C@@H]1[C@@H]2CC[C@]2(C)C(=O)CC[C@@H]12	-40.8%
O=C(NNC(=O)c1cc2c(s1)CCCC2)c1ccccc1	-2.47%
O=C(CSc1nnc(SCc2ccc(Cl)cc2)s1)N/N=C/c1ccccc1Cl	-26.2%
Cc1cc(C)cc(C(=O)NC(=S)Nc2ccc3[nH]c(=O)[nH]c3c2)c1	-11.9%
CN(C)c1ccnc2sc(C(=O)c3ccccc3)c(N)c12	9.26%
CC(C)CNC(=O)COC(=O)c1ccccc1OCC(=O)Nc1ccc(Br)cc1	-23.1%
COC(=O)c1sc(N)c(C(=O)OC)c1COC(=O)CNS(=O)(=O)c1ccc(C)cc1	-21.7%
COCCNC(=O)c1ccccc1NS(=O)(=O)c1ccc(C)c([N+](=O)[O-])c1	-4.7%
COc1ccc2c(CC(=O)OCC(=O)Nc3ccccc3[N+](=O)[O-])coc2c1	-29.4%
CC(C)(C)c1ccc(NC(=O)COC(=O)CCc2nc3ccccc3c(=O)[nH]2)cc1	-15.2%
CCCOc1ccc(NC(=O)C2OC3OC(C)(C)OC3C3OC(C)(C)OC23)cc1 (configuration not stated)	-26.3%
CCOC(=O)c1c(/N=C/c2cc(C)ccc2O)sc2c1CCC2	-9.28%
Cc1ccccc1-n1nc(C)c2c1N=C1C(Cl)=CC(Cl)=CN1C2c1ccc(C(=O)O)cc1 (configuration not stated)	-22.9%
COc1ccc(/C=C/C(=O)NC(=S)NN2CCCCC2c2cccnc2)cc1 (configuration not stated)	-20.6%
CCC(=O)Nc1c(C)n[nH]c1C	-26.6%
COc1cccc(-n2c(SCC(=O)c3c[nH]c4ccccc34)nc3ccccc3c2=O)c1	-22.8%
COc1cccc(NC(=S)NCc2ccco2)c1	-28.3%
O=C(NC(CC(=O)N1CCN(c2ccccc2)CC1)c1ccccc1)c1ccccc1Cl (configuration not stated)	-12%
N#Cc1ccc(C(=O)Nc2nc(-c3cccs3)c(C(=O)C(F)(F)F)s2)cc1	-10.1%
CC1(c2cccc([N+](=O)[O-])c2)CC(C)(C)N(C(=O)c2ccccc2)c2ccccc21 (configuration not stated)	-13.3%
CC1=CC(=C(C#N)c2nc3ccccc3s2)C=C(C)N1c1ccc(F)cc1F	79.4% (active)
